# BLM helicase inh = inhibitors of human Bloom syndrome helicase BLM; recombinant BLM DNA unwinding, fluorescence dequenching; Potency, µM (series often up to 56.1 µM), actives largely listed as inhibitors; P54132; actives 0.2% (n = 350,000); AID 2528; also: nearly all actives have a fitted effect of over 35% in size
# WRN inhibitor = inhibitors of human WRN helicase; Q14191; WRN helicase unwinding, fluorescent forked duplex, kinetic; Potency, µM (top dose mostly 114 µM), hits mostly inhibitors; actives 0.46% (n = 360,000); AID 651768; also: nearly all actives have a fitted effect of over 55% in size
#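 Primary qHTS, 1536-well format. 20 nM WRN + compound, 15 min RT; start with 100 nM forked fluorophore/quencher duplex, 2 mM ATP (final); kinetic read ex 525/em 598 nm.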
# FEN1 inhibitor = inhibitors of human flap endonuclease 1 | P39748 | Recombinant FEN1 flap cleavage, fluorescence, 15 min | Potency, µM (top dose mostly 114 µM), hits mostly inhibitors | actives 0.35% (n = 390,000); also: nearly all actives have a fitted effect of over 65% in size
#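 Read-out was taken twice, immediately and after 15 min, following addition of 50 nM substrate to 10 nM FEN1 that had sat with test compound for 15 min at room temperature. Curves came from a four-parameter Hill model.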
# APE1 inh = blocks human APE1 abasic DNA cleavage. recombinant APE1, TAMRA/BHQ-2 abasic DNA cleavage fluorescence. AID 2517. P27695. actives 0.35% (n = 350,000). Potency, µM (highest dose often 65.8 µM), hits mostly inhibitors; also: nearly all actives have a fitted effect of over 55% in size
#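 APE1 at 0.75 nM preincubated 15 min at room temperature with compound. Reaction then started with 50 nM double-stranded THF-abasic substrate labelled with TAMRA/BHQ-2, and 525/598 nm fluorescence read kinetically. Activity taken as third-minus-first read difference, normalized to DMSO and NSC13755 controls.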
# RECQ1 inh-1 = inhibitors of human RECQ1 DNA helicase; actives 0.54% (n = 240,000); AID 2549; P46063; RECQ1 DNA unwinding, red fluorescence kinetic read; Potency, µM (doses to about 57.3 µM), hits mostly inhibitors; also: nearly all actives have a fitted effect of over 30% in size
# Target sequence (P46063 whole entry, looked up): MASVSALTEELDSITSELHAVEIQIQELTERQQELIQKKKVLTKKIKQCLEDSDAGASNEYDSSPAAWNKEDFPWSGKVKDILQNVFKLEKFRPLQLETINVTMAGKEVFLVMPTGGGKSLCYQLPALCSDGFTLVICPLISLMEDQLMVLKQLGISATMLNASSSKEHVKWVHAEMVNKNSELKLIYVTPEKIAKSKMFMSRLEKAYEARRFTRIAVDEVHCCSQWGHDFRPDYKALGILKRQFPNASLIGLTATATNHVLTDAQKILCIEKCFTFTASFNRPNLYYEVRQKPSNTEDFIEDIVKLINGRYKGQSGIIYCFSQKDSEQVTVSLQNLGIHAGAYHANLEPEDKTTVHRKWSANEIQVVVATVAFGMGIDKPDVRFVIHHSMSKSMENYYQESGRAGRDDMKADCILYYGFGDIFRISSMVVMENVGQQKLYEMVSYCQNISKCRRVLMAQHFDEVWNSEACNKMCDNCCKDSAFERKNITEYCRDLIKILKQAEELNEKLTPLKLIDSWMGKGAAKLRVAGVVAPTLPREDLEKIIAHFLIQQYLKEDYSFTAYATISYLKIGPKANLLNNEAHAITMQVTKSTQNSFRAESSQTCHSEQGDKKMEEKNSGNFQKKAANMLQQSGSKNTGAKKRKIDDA
#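 RECQ1T1 50 nM; forked duplex (20 bp + 30-nt ss tails) 200 nM, ATP 2 mM final; pH 8.0, 2 mM MgCl2, 2.5 ug/ml poly(dI-dC); 15 min compound preincubation; discontinuous kinetic read over 2 h at RT.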
# RECQ1 conf = confirmation of human RECQ1 helicase inhibitors. shares compounds with RECQ1 inh-1. RECQ1 helicase DNA unwinding, fluorescence. Potency, µM (titrated, usually from 229 µM), actives largely listed as inhibitors. actives 28% (n = 610). AID 2708; also: nearly all actives have a fitted effect of over 45% in size
# RECQ1 ADP FP = counter-screen for RECQ1 inhibitors: ADP displacement; shares compounds with RECQ1 inh-1; ADP fluorescence polarization displacement counterscreen; Potency, µM (top dose mostly 228 µM), most hits filed as inhibitors; actives 27% (n = 530); AID 2711; also: nearly all actives have a fitted effect of over 45% in size
# RECQ1 inh-2 = confirmation of human RECQ1 helicase inhibitors; shares compounds with RECQ1 inh-1; actives 15% (n = 1,100); AID 504841; Potency, µM (highest dose often 119 µM), most hits filed as inhibitors; recombinant RECQ1 DNA unwinding, red fluorescence; also: nearly all actives have a fitted effect of over 50% in size
# Numbers stand for hits; i = inactive; ? = inconclusive; nt = not tested or not shown; + = active, no number; [ ] = remark or other dose. Most compounds without a hit are left out; they make up all but 0.87% or so of the library. Calls follow the shape of the dose curve; as a rule, active = well fitted curve in the direction sought with a large enough effect; inconclusive = small, poorly fitted or top-dose-only effect, or another doubt; inactive = no such curve, though single readings can be large; an effect the other way counts as inactive or inconclusive.
SMILES,BLM helicase inh,WRN inhibitor,FEN1 inhibitor,APE1 inh,RECQ1 inh-1,RECQ1 conf,RECQ1 inh-2,others
CC(C)=C1C(=O)NN(c2ccc(C)c(Cl)c2)C1=O,i,i,i,i,?,nt,i,
Nc1ccc(C(=O)OCC(=O)N2c3ccccc3Sc3ccccc32)cc1[N+](=O)[O-],i,i,i,i,28µM,nt,i,
COc1cccc(-c2nc(NC3CCNCC3)c3ccccc3n2)c1,i,nt,nt,i,i,nt,nt,
C=CCNC(=O)CSc1nc2cc(C(=O)OCC)ccc2n1CC,i,i,i,i,i,nt,nt,
CCc1ccccc1NC(=O)C(=O)NCC(c1cccnc1)N1CCc2ccccc21 (centres undefined),i,nt,i,nt,nt,nt,nt,
Cc1ccc2nccc(/C=C/c3ccc(N(C)C)cc3)c2c1,nt,nt,i,nt,nt,nt,nt,
COc1ccc(C(=O)Nc2ccc(S(=O)(=O)N3CCCC3)cc2)cc1,i,i,i,i,i,nt,nt,
O=C1C=C(O)C(n2cncn2)C(c2ccc3c(c2)OCO3)C1 (centres undefined),i,i,i,i,?,nt,i,
Cn1cnnc1Sc1ccc(/C=C(\CCC(=O)O)c2nc3ccccc3s2)cc1[N+](=O)[O-],i,i,i,i,i,i,nt,RECQ1 ADP FP=i
CCN(c1ccc(C)c(C)c1)S(=O)(=O)c1ccc2c(c1)CCN2C(=O)CCC(=O)O,i,i,i,i,i,i,nt,RECQ1 ADP FP=i
COc1ccc(-c2nc3nc(C)cc(N4CCN(c5cccc(C(F)(F)F)c5)CC4)n3n2)cc1,i,nt,i,nt,nt,nt,nt,
Cc1ccc(-n2c(Cc3cccn3C)nnc2SCC(=O)NCc2ccco2)cc1,i,i,i,i,22µM,i,i,RECQ1 ADP FP=i
COc1ccc(/C=C2\SC(=S)N(CCC(=O)Nc3cccc(C(=O)O)c3)C2=O)cc1,i,i[11.6 µM],i,i,nt,nt,nt,
C/C(N)=C(/C#N)C(=O)COC(=O)C1Cc2ccccc2CN1S(C)(=O)=O (centres undefined),i,i,i,?,?,nt,?,
CCC1CCCCN1S(=O)(=O)c1cc2c(cc1C)NC(=O)CO2 (centres undefined),i,nt,i,nt,nt,nt,nt,
CC(C)CCn1c(=O)c2cccnc2n(CC(=O)Nc2ccc(F)cc2)c1=O,i,nt,i,nt,nt,nt,nt,
O=c1cc(-c2ccc(O)cc2)oc2cc(O)c([C@@H]3O[C@H](CO)[C@@H](O)[C@H](O)[C@H]3O)c(O)c12,i,i,i,i,i,nt,nt,
Clc1ccccc1-c1nnc2sc(C3COc4ccccc4O3)nn12 (centres undefined),i,i,i,i,4.5µM,i,i,RECQ1 ADP FP=?
COc1ccc(N(C)S(=O)(=O)c2ccc3c(c2)CCN3C(=O)CCC(=O)O)cc1,i,nt,i,nt,nt,nt,nt,
O=S(=O)(c1ccc(-c2nnc(SCc3nnc(-c4ccccc4)o3)o2)cc1)N1CCCC1,i,i,i,i,i,i,nt,RECQ1 ADP FP=i
O=C(c1ccco1)N(CCC(c1ccccc1)c1ccco1)Cc1ccccc1 (centres undefined),i,?,i,?,11.2µM,?,44.7µM,RECQ1 ADP FP=i
COc1ccc(NC(=O)CSc2nnc(Cc3cccn3C)n2-c2ccc(OC)cc2)cc1,i,i,i,i,i,nt,nt,
CCOC(=O)c1cc(-c2ccc(F)cc2)n(CCC(=O)NCc2ccc(C)cc2)c1C,i,nt,i,nt,nt,nt,nt,
CC(Cc1ccc(O)c(O)c1)C(C)Cc1ccc(O)c(O)c1 (centres undefined),i,18µM,?,?,2.2µM,45µM,nt,RECQ1 ADP FP=8.9µM
CCc1nnc(NS(=O)(=O)c2ccc(NC(=S)NC(=O)/C=C/c3ccc(C(C)C)cc3)cc2)s1,i,89µM,?,i,?,nt,?,
SMILES,BLM helicase inh,WRN inhibitor,FEN1 inhibitor,APE1 inh,RECQ1 inh-1,RECQ1 conf,RECQ1 inh-2,others
COCCn1c(N)c(C(=O)NCc2cccs2)c2nc3ccccc3nc21,i,i,?,?,?,nt,i,
Cc1cc(C(=O)CSc2nnc(-c3cccnc3)n2-c2ccccc2F)c(C)n1CC1CCCO1 (centres undefined),i,i,i,?,35µM,nt,i,
Cc1ccc(/C=C(\CCC(=O)O)c2nc3ccccc3s2)cc1[N+](=O)[O-],i,i,i,i,i,nt,nt,
CCCCC1=CC2=CC(=O)C(C)(OC(=O)CC)C(=O)C2=CN1Cc1ccco1 (centres undefined),i[12.4 µM],i,i,?,?,nt,i,
CN1CCN(CCNC(=O)c2cnn(-c3ccc(Cl)cc3)c2C2CCN(C(=O)OC(C)(C)C)CC2)CC1,i,nt,i,nt,nt,nt,nt,
COc1cc(NC(=O)c2c(C)oc3ncnc(N4CCCCC4)c23)cc(OC)c1,i,nt,i,nt,nt,nt,nt,
CN[C@@H]1[C@@H](O[C@H]2O[C@H](CO)[C@@H](N)[C@H](O)[C@H]2O)O[C@H]2C[C@@H](N)[C@@H](O[C@H]3[C@H](O)[C@@H](O)[C@H](N)C[C@@H]3N)O[C@@H]2[C@@H]1O,nt,nt,nt,i,nt,nt,nt,
COc1ccc(Nc2ccc(OC)cc2)cc1,i,i,i,i,5.6µM,?,i,RECQ1 ADP FP=20µM
O=C(O)c1cc(-c2ccco2)nn1-c1cccc(Cl)c1,i,?,i,?,25µM,nt,?,
COc1ccc(NS(=O)(=O)c2ccc(O)c(NC(=O)c3ccc(S(=O)(=O)N4CCCC4)cc3)c2)cc1,i,i,i,i,i,i,nt,RECQ1 ADP FP=i
NS(=O)(=O)c1cccc(NS(=O)(=O)c2ccc(/C=C/C(=O)OCC(=O)c3ccc(Br)cc3)cc2)c1,i,i,i,i,?,nt,i,
CC(C)(C)OC(=O)N1CCC(c2c(C(=O)NCc3cccs3)cnn2-c2cccc(F)c2)CC1,i,nt,i,nt,nt,nt,nt,
Cc1cc2nc3c(=O)[nH]c(=O)nc-3n(C)c2cc1C=O,15.8µM,nt,nt,i,3.16µM,+,nt,RECQ1 ADP FP=6.31µM
Cc1cc(C)n(-c2nc3cc(Cl)ccc3nc2N2CCN(c3ccccc3F)CC2)n1,i,nt,i,nt,nt,nt,nt,
Cc1ccccc1NC(=O)Cn1c(SCC(=O)Nc2ccc(F)cc2)nc2ccccc21,i,nt,i,nt,nt,nt,nt,
O=C(N/N=C/c1ccc(O)c(O)c1)c1ccc(CSc2cccc3cccnc23)cc1,i,?,?,i,11µM,i,nt,RECQ1 ADP FP=i
Cc1ccsc1/C=N/NC(=O)c1cccs1,i,i,i,i,i,nt,nt,
Cc1cccc(NC(=O)c2oc3ccc(S(=O)(=O)N4CCC5(CC4)OCCO5)cc3c2C)c1C,i,nt,i,nt,nt,nt,nt,
COc1cc2c(cc1OC)[C@@H](c1ccccc1)CN(C)CC2,nt,nt,nt,i,nt,nt,nt,
CC(C)c1nn2c(=O)cc(COC(=O)c3cccc(NC(=O)c4ccccc4F)c3)nc2s1,i,nt,i,nt,nt,nt,nt,
O=c1c2ccccc2sc2ccccc12,nt,?,i,nt,nt,nt,nt,

# From PubChem BioAssay
